Rows were chosen to be rich in hits. Some 10% of all compounds tested hit in one or more screens of this group.
Luciferase inh: Photinus pyralis luciferase inhibition; purified P. pyralis luciferase, luminescence, biochemical; P08659; Potency, µM (top dose mostly 115 µM), actives largely listed as inhibitors; actives 2.5% (n = 76,000); further: nearly all actives have a fitted effect of over 65% in size
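Purified P. pyralis luciferase (10nM final) in 50mM Tris acetate pH 7.5, 10mM Mg acetate, 0.01% Tween-20, 0.05% BSA with 10uM D-luciferin and 10uM ATP. Compounds titrated qHTS. Luminescence imaged on CCD.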
GPT2 inhibitor: inhibitors of human GPT2 alanine aminotransferase; Q8TD30; Recombinant GPT2, coupled pyruvate oxidase/HRP Amplex Red fluorescence; Potency, µM (doses to about 57.7 µM), hits mostly inhibitors; actives 0.25% (n = 100,000); further: nearly all actives have a fitted effect of over 60% in size
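Fluorescence of coupled pyruvate oxidase/HRP/Amplex Red system (50uM Amplex, 30 min, dark) reports pyruvate formed by GPT2. Enzyme reaction: 10ng/uL GPT2, 2mM L-alanine, 250uM a-KG, 30 min room temperature, pH 7.5; 50uM AOA control.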
3T3 cytotox: NIH 3T3 cell cytotoxicity | AID 1345082 | NIH 3T3 viability, CellTiter-Glo ATP luminescence, 48-72 h | actives 4.3% (n = 94,000) | Potency, µM (top dose mostly 96.7 µM), hits mostly inhibitors; further: nearly all actives have a fitted effect of over 55% in size
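Viability of NIH 3T3 cells after 48 or 72 hr compound treatment at 37 °C was assessed by CellTiter-Glo, with luminescence imaged following a 10 min room-temperature step.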
HEK cytotox: kills HEK 293 cells | HEK 293 viability, ATP luminescence (CellTiter-Glo), 48-72 h | Potency, µM (highest dose often 115 µM), actives largely listed as inhibitors | actives 6.6% (n = 94,000); further: nearly all actives have a fitted effect of over 60% in size
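CellTiter-Glo luminescence (cellular ATP) was read after 48 or 72 hr of compound exposure at 37 degree Celsius. Cells were HEK 293 plated at 250 cells/well.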
NPR1 antag: antagonists of human natriuretic peptide receptor Npr1; HEK293 hNpr1 GloSensor cGMP, ANP-stimulated luminescence; Potency, µM (titrated, usually from 46.3 µM), most hits filed as inhibitors; P16066; actives 1.6% (n = 76,000); AID 1347048; calls by dose curve; further: nearly all actives have a fitted effect of over 60% in size
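HEK293 cells stably expressing human Npr1 and cGMP GloSensor pGS-40F, loaded 2 h with 2% GloSensor reagent, given compound 30 min at room temperature. Luminescence read before and 20 min after 0.1 nM hNppA.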
Hits are given with their value; [ ] = remark or other dose. Unless noted, the call rests on the fitted dose curve; in most records, active means well fitted curve in the direction sought with a large enough effect; inconclusive means small, poorly fitted or top-dose-only effect, or another doubt; inactive means no such curve, though single readings can be large; an effect the other way counts as inactive or inconclusive.

Screening CCNC(=O)C1CCN(C(=O)c2ccc3nc(-c4ccccc4)cn3c2)C1 (stereo not given) returned Luciferase inh 35.5µM, GPT2 inhibitor inactive, 3T3 cytotox inactive, HEK cytotox inactive and NPR1 antag inactive.
Screening Cc1nc(CN2C[C@H](C(=O)NCCOc3ccccc3)C[C@@H]2c2ccc(F)cc2)cs1 returned Luciferase inh inactive, GPT2 inhibitor inactive, 3T3 cytotox 56µM, HEK cytotox 89µM and NPR1 antag inactive.
For Cn1ncc2c(C(=O)NCc3ccc(F)c(F)c3)cc(-c3ccsc3)nc21 the results were GPT2 inhibitor inactive, 3T3 cytotox inconclusive and HEK cytotox inconclusive.
`Cc1cn2nc(C(=O)Nc3ccc(N(C)C)cc3)cc2c(N(C)Cc2ccccc2)n1` gave Luciferase inh 2.5µM, GPT2 inhibitor inconclusive, 3T3 cytotox inconclusive, HEK cytotox inconclusive and NPR1 antag inactive.
Cn1c(C(=O)N2CCc3c(n(Cc4cccnc4)n(-c4ccccc4)c3=O)C2)cc2ccccc21 was read as Luciferase inh inactive, GPT2 inhibitor inactive, 3T3 cytotox 28µM, HEK cytotox inactive and NPR1 antag inactive.
Screening Cc1ccc(C(=O)N2CCC(N3C(=O)c4c(c(C)nn4-c4ccccc4)C3C3CC3)C2)cc1 (stereo not given) returned 3T3 cytotox 18µM and HEK cytotox 25µM.
For COc1ccccc1-c1ccc(C(=O)N2CCC(C(=O)NC3CCCC3)CC2)cc1 the results were GPT2 inhibitor inactive, 3T3 cytotox inconclusive and HEK cytotox 28µM.
For Cc1nc2c(c(=O)[nH]1)CCN(CC1(O)CNCCOC1)CC2 (stereo not given) the results were Luciferase inh inactive, GPT2 inhibitor inactive, 3T3 cytotox inactive, HEK cytotox inactive and NPR1 antag inactive.
`Cc1ccccc1CN1CCn2nnc(-c3nc(-c4ccsc4)no3)c2C1=O` gave Luciferase inh inactive, GPT2 inhibitor inactive, 3T3 cytotox inconclusive, HEK cytotox inconclusive and NPR1 antag inactive.
`N#CC1CCN(C(=O)c2nc(-c3cccnc3)c3ccccn23)CC1` gave GPT2 inhibitor inactive, 3T3 cytotox inconclusive and HEK cytotox inactive.
`Cc1ccsc1C(=O)N1CCCn2cc(-c3cccc(C#N)c3)nc21` gave Luciferase inh 32µM, GPT2 inhibitor inactive, 3T3 cytotox inactive, HEK cytotox inconclusive and NPR1 antag inactive.
Screening O=C(N[C@@H]1CN(Cc2ccc3cc[nH]c3c2)C[C@H]1CO)c1ccccc1 returned Luciferase inh inactive, GPT2 inhibitor inconclusive, 3T3 cytotox inactive, HEK cytotox inconclusive and NPR1 antag inactive.
O=C(NCc1ccccn1)c1cn2cc(-c3cccc(C(F)(F)F)c3)sc2n1 was read as GPT2 inhibitor inactive, 3T3 cytotox inactive and HEK cytotox inconclusive.
`C=CCc1ccccc1OCCN(C)Cc1cc2ccc(F)cc2[nH]c1=O` gave Luciferase inh inactive, GPT2 inhibitor inactive[11.5 µM], 3T3 cytotox 35.5µM, HEK cytotox 44.7µM and NPR1 antag inconclusive.
COc1ccc(C2Cn3cnc(C(=O)N4CCC(C(=O)NCc5ccc(C)cc5)CC4)c3CO2)cc1 (stereo not given) was read as Luciferase inh inactive, GPT2 inhibitor inactive, 3T3 cytotox inactive, HEK cytotox inactive and NPR1 antag inactive.
Cc1cccc(C)c1-c1cc(C(=O)NCc2ccc(C(F)(F)F)cc2)c2cnn(C)c2n1 was read as GPT2 inhibitor inactive, 3T3 cytotox 14µM and HEK cytotox 22µM.
Screening O=C(NCc1ccc(C(F)(F)F)cc1)C1CCCN(Cc2cccc(-c3ccsc3)c2)C1 (stereo not given) returned 3T3 cytotox 35µM and HEK cytotox inconclusive.
Cc1ccc(C(=O)N2CCCC(C(=O)N3CCC(c4nc5ccncc5[nH]4)C3)C2)cc1 (stereo not given) was read as GPT2 inhibitor inactive, 3T3 cytotox inactive and HEK cytotox inactive.
`COCc1ccc2c(c1)c(OC(C)(C)C(=O)N1CCOCC1)nn2Cc1cccc(OC)c1` gave Luciferase inh inactive, GPT2 inhibitor inactive, 3T3 cytotox 4µM, HEK cytotox inactive and NPR1 antag inactive.
Cc1cccc(C)c1-c1cc(C(=O)NCc2ccc(F)cc2)c2cnn(C)c2n1 was read as GPT2 inhibitor inactive, 3T3 cytotox inconclusive and HEK cytotox inconclusive.
For CCCNC(=O)N1CCn2nc(C(O)c3ccccc3)cc2C1 (stereo not given) the results were Luciferase inh inactive, GPT2 inhibitor inactive, 3T3 cytotox inactive, HEK cytotox inactive and NPR1 antag inactive.
`O=C(Nc1ccccc1)c1ccc2c(c1)OCCN(c1ccccc1)C2` gave Luciferase inh inconclusive, GPT2 inhibitor inactive, 3T3 cytotox inactive, HEK cytotox 112µM and NPR1 antag inconclusive.
For CCN1C(=O)Cc2cc(C(=O)NCc3ccc(OC)cc3)ccc21 the results were Luciferase inh inactive, GPT2 inhibitor inactive, 3T3 cytotox inactive, HEK cytotox inactive and NPR1 antag inactive.
For COc1ccccc1N1CCCc2ncc(C(=O)NCCc3ccccc3)cc21 the results were Luciferase inh inactive, GPT2 inhibitor inactive, 3T3 cytotox inconclusive, HEK cytotox inconclusive and NPR1 antag inactive.
`O=Cc1ccc(-c2cccc(O)c2)cc1` gave GPT2 inhibitor inactive, 3T3 cytotox inconclusive and HEK cytotox inconclusive.
`O=C(NCc1cccc(Cl)c1)C1CCN(C(=O)c2ncn3c2COC(c2ccc(F)cc2)C3)CC1` (stereo not given) gave Luciferase inh 25.1µM, GPT2 inhibitor inconclusive, 3T3 cytotox inactive, HEK cytotox inactive and NPR1 antag inactive.
Screening Cc1nn(-c2ccccc2)c2c1C(C)N(CC1CN(Cc3cccc(C(F)(F)F)c3)C1)C2=O (stereo not given) returned 3T3 cytotox inconclusive and HEK cytotox 28µM.
COc1cccc(CNC(=O)CN2C(=O)NC(c3ccccc3Cl)C3=C2COC3=O)c1OC (stereo not given) was read as Luciferase inh inactive, GPT2 inhibitor inactive, 3T3 cytotox inactive, HEK cytotox inactive and NPR1 antag inactive.
Screening Cc1cccnc1CN1CCN(c2ncncn2)CC1 returned Luciferase inh inactive, GPT2 inhibitor inactive[11.5 µM], 3T3 cytotox inactive, HEK cytotox inactive and NPR1 antag inactive.

Screens (PubChem)
